Screening results: PubChem, National Center for Advancing Translational Sciences (NCATS)
HepG2 tox-1: qHTS for Inhibitors of TGF-b: Cytotox Counterscreen; HepG2 CAGA-GFP viability, ATP luminescence, 18 h; 0.76% of 410,000 active; Potency, µM (series often up to 46.1 µM), without a hit: top-dose activity change, negative = cytotoxicity, actives largely listed as cytotoxic; note: potency is the fitted concentration of half-maximal effect
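CellTiter-Glo luminescence gave cytotoxicity after 18 hours at 37 degrees C. The cells were HepG2 CAGA-GFP in 1% FBS DMEM, stimulated with 500 pg/mL TGF-beta after compound addition. %Activity was normalised to no-cell wells (complete cell-killing) and DMSO (no toxicity), and curves were fitted and classified.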
S2 tox: Viability Counterscreen for Primary qHTS for Inhibitors of ATXN expression. S2 cells (HEK-293 line with an ATXN2-luciferase reporter) viability, CellTiter-Fluor protease fluorescence, 24 h. 0.49% of 400,000 active. Potency, µM (series often up to 56.7 µM), most hits filed as cytotoxic. AID 651635, 2014; note: potency is the fitted concentration of half-maximal effect; nearly all actives have a fitted effect of over 40% in size
ATXN2 expr inh: Primary qHTS for Inhibitors of ATXN expression. HEK-293 ATXN2-luciferase reporter, luminescence, 24 h. Potency, µM (highest dose often 57 µM), without a hit: at the top dose activity change, negative = inhibition, hits mostly inhibitors. 0.72% of 360,000 active. AID 1745845, 2022; note: potency is the fitted concentration of half-maximal effect; % is set by controls: 0 for no effect and ±100 for the full control effect; nearly all actives have a fitted effect of over 55% in size
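qHTS (up to 57 uM final) was run with 24 h compound exposure of reporter cells at 37 °C. Each well was multiplexed: SteadyGlo luminescence measured ATXN2-luciferase expression after a fluorogenic Gly-Phe-AFC viability readout (25 uM final).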
uPA surface inh: qHTS for Inhibitors of Cell Surface uPA Generation; AID 540303, 2011; Potency, µM (top dose mostly 38.3 µM), inactives show at the top dose activity change, negative = inhibition, hits mostly inhibitors; 0.31% of 330,000 active; cell surface uPA generation assay, qHTS; active = well fitted inhibition curve with a large enough effect; inconclusive = small, poorly fitted or top-dose-only effect; inactive = no such curve, though single readings can be large or run the other way; tested in mouse RAW 264.7 cells; note: potency is the fitted concentration of half-maximal effect; % is set by controls: 0 for no effect and ±100 for the full control effect; nearly all actives have a fitted effect of over 55% in size
TGFb inhibitor: qHTS for Inhibitors of TGF-b. HepG2 CAGA-GFP TGF-b/SMAD3 reporter, GFP fluorescence, 18 h; TGF-beta stimulated, 500 pg/mL final. AID 588855, 2011. Potency, µM (titrated, usually from 46.1 µM), without a hit: top-dose activity, negative = inhibition, usual class: inhibitors. 1.2% of 410,000 active; note: potency is the fitted concentration of half-maximal effect; % is set by controls: 0 for no effect and ±100 for the full control effect; nearly all actives have a fitted effect of over 65% in size
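HEPG2 CAGA-GFP cells (1000/well, DMEM with 1% FBS) were pre-incubated 2 h at 37 degrees C, given compound by pin tool, then stimulated with TGF-beta at 500 pg/mL final for 18 h before per-cell GFP fluorescence imaging.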
Giardia killer: Small Molecules that selectively kill Giardia lamblia: qHTS | activity change, % at 7.66 µM, hits read low | 0.15% of 340,000 active | Giardia lamblia trophozoite viability | AID 540267, 2011; in the data active = activity change below about -80%; inconclusive = between about -30% and that limit;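 note: parasites exposed to compound for two days anaerobically before the ATP read; % is set by controls: 0 for no effect and ±100 for the full control effect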
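Luminescence from cellular ATP indicates surviving trophozoites (100 cells/well) following 48 hrs anaerobic compound treatment at 37 deg C; signal develops 15-30 min at room temperature.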
TGFb confirm: qHTS for Inhibitors of TGF-b: Confirmation of Cherry Picks | shares compounds with TGFb inhibitor | HepG2 CAGA-GFP TGF-b reporter, GFP fluorescence, 18 h; cells stimulated with TGF-beta, 500 pg/mL | Potency, µM (top dose mostly 46.1 µM), without a hit: at the top dose activity, negative = inhibition, hits mostly inhibitors | 63% of 1,600 active | AID 720534, 2013; note: potency is the fitted concentration of half-maximal effect; % is set by controls: 0 for no effect and ±100 for the full control effect; nearly all actives have a fitted effect of over 65% in size
HepG2 tox-2: qHTS for Inhibitors of TGF-b: Cytotox Counterscreen for Cherry Picks; shares compounds with TGFb inhibitor; HepG2 CAGA-GFP viability, ATP luminescence, 18 h; cells stimulated with TGF-beta, 500 pg/mL; Potency, µM (titrated, usually from 46.1 µM), for inactives: at the top dose activity, negative = cytotoxicity, usual class: inhibitors; 27% of 1,600 active; AID 720535, 2013; note: potency is the fitted concentration of half-maximal effect; % is set by controls: 0 for no effect and ±100 for the full control effect; nearly all actives have a fitted effect of over 70% in size
TGFb CCL64 inh: qHTS for Inhibitors of TGF-b: CCL64 Cells Orthogonal Assay for Cherry Picks | AID 720536, 2013 | Potency, µM (top dose mostly 46.1 µM), for inactives: at the highest dose activity, negative = inhibition, hits mostly inhibitors | shares compounds with TGFb inhibitor | 41% of 1,600 active | CCL64 CAGA-GFP reporter, TGF-b stimulated, GFP fluorescence, 18 h; note: potency is the fitted concentration of half-maximal effect; nearly all actives have a fitted effect of over 65% in size
TGFb COP inh: qHTS for Inhibitors of TGF-b: Hit Validation in HepG2 Cells using COP promoter; HepG2 COP-GFP TGF-b reporter, GFP fluorescence, 18 h; cells stimulated by added recombinant TGF-beta; Potency, µM (titrated, usually from 46.1 µM), for inactives: at the highest dose activity, negative = inhibition, most hits filed as inhibitors; AID 720537, 2013; 3% of 1,600 active; shares compounds with TGFb inhibitor; note: potency is the fitted concentration of half-maximal effect; nearly all actives have a fitted effect of over 70% in size
* = called active by the depositor. Shown are actives, neighbours in structure and some others; about 2.6% of the full set was active somewhere. Unless noted, calls come from the whole dose curve; as a rule, active = well fitted curve in the direction sought with a large enough effect; inconclusive = small, poorly fitted or top-dose-only effect, or another doubt; inactive = no such curve, though single readings can be large; an effect the other way counts as inactive or inconclusive.

How did COc1ccc([C@H]2CC(=O)C=C(c3ccc(Cl)c(C(F)(F)F)c3)C2)cc1 do in these assays?
HepG2 tox-1: -37%; S2 tox: inactive; ATXN2 expr inh: -2%; uPA surface inh: 4%; TGFb inhibitor: 8.9µM*; Giardia killer: 7; TGFb confirm: inconclusive; HepG2 tox-2: inconclusive; TGFb CCL64 inh: inconclusive; TGFb COP inh: 14%

What do the screens show for `Cc1cccc(C)c1N(CCCc1cccnc1)C(=O)C(C)N` (stereo not drawn)?
S2 tox: inactive

What do the screens show for `COc1ccc2c(c1)sc1nc(-c3ccccc3)cn12`?
HepG2 tox-1: -69%; S2 tox: inactive; ATXN2 expr inh: inconclusive; uPA surface inh: -8%; TGFb inhibitor: 10µM*; Giardia killer: -91*; TGFb confirm: inconclusive; HepG2 tox-2: inconclusive; TGFb CCL64 inh: 15µM*; TGFb COP inh: -15%

How did N#C/C(=C/c1ccc(-c2ccc([N+](=O)[O-])cc2)o1)C(=O)Nc1nc(-c2cccs2)cs1 do in these assays?
HepG2 tox-1: -8%; S2 tox: inactive; ATXN2 expr inh: 3%; uPA surface inh: -4%; TGFb inhibitor: -2%; Giardia killer: -7

What do the screens show for `COC(=O)CSc1ncnc2c1sc1nc3c(cc12)COC(C)(C)C3`?
HepG2 tox-1: 3%; S2 tox: inactive; ATXN2 expr inh: inconclusive; uPA surface inh: -5%; TGFb inhibitor: 10%; Giardia killer: -26

What do the screens show for `CCCCCNCc1ccc(Cl)cc1`?
HepG2 tox-1: -8%; S2 tox: inactive; ATXN2 expr inh: -5%; uPA surface inh: 3%; TGFb inhibitor: -1%; Giardia killer: 14

Results for Cc1cccc(NC(=S)NNc2ncc(C(F)(F)F)cc2Cl)c1 ?
HepG2 tox-1: -37%; S2 tox: inactive; ATXN2 expr inh: inconclusive; uPA surface inh: -4%; TGFb inhibitor: inconclusive; Giardia killer: inconclusive

Results for O=C(CN1CCCc2ccccc21)N/N=C/c1ccc(F)cc1F ?
HepG2 tox-1: -3%; S2 tox: inactive; ATXN2 expr inh: 12%; uPA surface inh: 3%; TGFb inhibitor: -5%; Giardia killer: -2

What do the screens show for `CCCSS/C(CCO)=C(\C)N(C=O)Cc1cnc(C)nc1N`?
S2 tox: inactive; ATXN2 expr inh: inconclusive

How did Cc1sc2ccccc2[n+]1CCc1ccccc1 do in these assays?
HepG2 tox-1: -58%; TGFb inhibitor: inconclusive

How did O=C1CN(S(=O)(=O)c2cc(Br)ccc2Br)CCN1 do in these assays?
HepG2 tox-1: -6%; S2 tox: inactive; ATXN2 expr inh: -1%; uPA surface inh: 0%; TGFb inhibitor: -7%; Giardia killer: -7

How did Cc1ccccc1CC1(CO)CCCN(C(=O)c2ccoc2)C1 (stereo not drawn) do in these assays?
HepG2 tox-1: 4%; S2 tox: inactive; TGFb inhibitor: 6%

How did Cc1cc(C(=O)Nc2cccc(-c3nc(CNC(=O)c4ccc[n+]([O-])c4)c(C)o3)c2)c(C)o1 do in these assays?
S2 tox: inactive

What do the screens show for `COC(=O)C1(CC2CC(c3cccc(Br)c3)=NO2)CCN(C(=O)OC(C)(C)C)CC1` (stereo not drawn)?
HepG2 tox-1: -4%; S2 tox: inactive; ATXN2 expr inh: -23%; uPA surface inh: -4%; TGFb inhibitor: inconclusive; Giardia killer: -2; TGFb confirm: 23µM*; HepG2 tox-2: inconclusive; TGFb CCL64 inh: inconclusive; TGFb COP inh: 51%

How did COc1ccc(-n2ccc(-c3sc(NCc4cc(OC)c5c(c4)OCO5)nc3C)n2)cc1 do in these assays?
S2 tox: inactive

Results for O=C(NCCN1CCOCC1)c1ccc(Cl)c(S(=O)(=O)N2CCCCCC2)c1 ?
HepG2 tox-1: -35%; S2 tox: inactive; ATXN2 expr inh: -10%; uPA surface inh: 1%; TGFb inhibitor: 2.5µM*; Giardia killer: -6; TGFb confirm: inconclusive; HepG2 tox-2: -9%; TGFb CCL64 inh: -3%; TGFb COP inh: 1%

Results for Cc1csc(SCC(=O)N2CCOc3ccc(C(O)C4CCCCC4)cc3C2)n1 (stereo not drawn) ?
S2 tox: inactive
